Among the data in PubChem BioAssay (Tox21) are Potency and outcome values, retold here.

Assay [1] can be described thus: qHTS assay to identify small molecule agonists of the peroxisome proliferator-activated receptor delta (PPARd) signaling pathway - cell viability counter screen (AID 743211). Further: nearly all actives have a fitted effect of over 55% in size. Further: potency means the concentration at half of the fitted maximal effect. The gist of the method:
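Read-out: CellTiter-Glo luminescence, 30 min RT, measured in the same wells as the beta-lactamase reporter. Cells: GeneBLAzer PPAR delta UAS-bla HEK293H, 3000 cells/well, compound exposure 17 h at 37C.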

The target in assay [2] is Peroxisome proliferator-activated receptor delta (Homo sapiens) (UniProt Q03181). Description: qHTS assay to identify small molecule agonists of the peroxisome proliferator-activated receptor delta (PPARd) signaling pathway (AID 743212; calls by dose curve). The gist of the method: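 HEK293H PPARd-bla cells; 5 h preincubation 37 C/5% CO2; compound (DMSO) 37 C; LiveBLAzer B/G FRET substrate 2 h RT; fluorescence intensity.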
On the technique in general: In qHTS, concentration-response curves come from the screen itself.

Assay [3] is described as follows: qHTS assay to identify small molecule antagonists of the peroxisome proliferator-activated receptor delta (PPARd) signaling pathway - cell viability counter screen (AID 743213). Further: nearly all actives have a fitted effect of over 50% in size. The gist of the method:
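Agonist-stimulated (L165041, 300 nM final) HEK293H PPARd UAS-bla cells are exposed to compounds for 17 h at 37 C, and ATP-based luminescence (CellTiter-Glo) from the same wells reports cytotoxicity.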

Assay [4] concerns the target Bile acid receptor (Homo sapiens) (UniProt Q96RI1). As to the kind of experiment: qHTS assay to identify small molecule antagonists of the farnesoid-X-receptor (FXR) signaling pathway (AID 743217; active means well fitted inhibition curve with a large enough effect in the signal ratio in the repeat runs, not every such curve was filed as active; the % refers to the signal ratio). A digest of the protocol:
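FXR-UAS-bla HEK 293T cells pre-incubated 5 h at 37 °C, then exposed to compounds with chenodeoxycholic acid (50 uM final) for 16 h at 37 °C. Beta-lactamase reporter read by LiveBLAzer B/G FRET substrate fluorescence after 2 h at room temperature.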

A short description of assay [5]: qHTS assay to identify small molecule agonists of the farnesoid-X-receptor (FXR) signaling pathway - cell viability counter screen (AID 743218). Further: nearly all actives have a fitted effect of over 45% in size. The gist of the method: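 FXR-UAS-bla HEK 293T cells, plated 5 h at 37 C, were exposed to compounds for 16 h at 37 C. CellTiter-Glo was then added to the same wells as the bla readout; luminescence read after 30 min at room temperature.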

For assay [6], the target named is Bile acid receptor (Homo sapiens) (UniProt Q96RI1). As to the kind of experiment: qHTS assay to identify small molecule agonists of the farnesoid-X-receptor (FXR) signaling pathway (AID 743220; active means well fitted activation curve with a large enough effect in the signal ratio in the repeat runs, not every such curve was filed as active; the % refers to the signal ratio). A digest of the protocol: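 Beta-lactamase reporter under UAS control in GeneBLAzer FXR HEK 293T cells (5000/well) measured with LiveBLAzer FRET substrate after 2 h at room temperature. Compound exposure lasted 16 h at 37C.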

A short description of assay [7]: qHTS assay to identify small molecule antagonists of the farnesoid-X-receptor (FXR) signaling pathway - cell viability counter screen (AID 743221; active means well fitted cell-killing curve with a large enough effect in the repeat runs, not every such curve was filed as active; further: nearly all actives have a fitted effect of over 50% in size). A digest of the protocol: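 HEK 293T FXR-bla cells, 5 h pre-incubation; compound + CDCA 50 uM final, 16 h, 37 C; beta-lactamase FRET read first, then CellTiter-Glo luminescence, 30 min RT.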
In assay [8] the target is Vitamin D3 receptor (Homo sapiens) (UniProt P11473). Description: qHTS assay to identify small molecule agonists of the vitamin D receptor (VDR) signaling pathway (AID 743222; calls by dose curve). The gist of the method: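 VDR-bla cells were plated 4 h at 37C/5% CO2, then exposed to compounds in DMSO for 16 h. After LiveBLAzer B/G FRET substrate addition and 2 h at room temperature, beta-lactamase reporter fluorescence was read.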

A short description of assay [9]: qHTS assay to identify small molecule agonists of the vitamin D receptor (VDR) signaling pathway - cell viability counter screen (AID 743224). Further: nearly all actives have a fitted effect of over 50% in size. Further: potency means the concentration at half of the fitted maximal effect. The gist of the method: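 VDR-bla cells were preincubated 4 h at 37C/5% CO2, then exposed to compounds for 16 h. After the 2 h room-temperature bla FRET read, CellTiter-Glo was added to the same wells and luminescence read after 30 min.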

A short description of assay [10]: qHTS assay to identify small molecule antagonists of the vitamin D receptor (VDR) signaling pathway - cell viability counter screen (AID 743225). Further: nearly all actives have a fitted effect of over 50% in size. The gist of the method:
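Viability counter screen run in the same wells as the beta-lactamase reporter assay: HEK 293T VDR-UAS-bla cells, 16 h compound exposure at 37C with 3 nM (final) 1-alpha,25-dihydroxyvitamin D3. CellTiter-Glo luminescence, 30 min, room temperature.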

Assay [11] is described as follows: qHTS assay to identify small molecule agonists of the NFkB signaling pathway (AID 1159509; active means well fitted curve in the direction sought with a large enough effect in the signal ratio in the repeat runs, not every such curve was filed as active; the % refers to the signal ratio; further: series mostly up to about 61 µM). The gist of the method:
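ME-180 NFkB-bla, 2,000 cells/well, overnight plating; cpd pinned in DMSO, 5 h 37 C; B/G FRET substrate 1.5 h RT; ex 405, em 460/530 nm.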

A short description of assay [12]: qHTS assay to identify small molecule agonists of the NFkB signaling pathway - cell viability counter screen (AID 1159515; calls by dose curve; further: series mostly up to about 61 µM; nearly all actives have a fitted effect of over 55% in size). The gist of the method: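 NFkB-bla ME-180 cells, 2,000/well, were plated overnight at 37 C, 5% CO2, then exposed to compounds in DMSO for 5 hr. After the bla FRET read, CellTiter-Glo was added to the same wells; luminescence was read after 30 min at room temperature.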

Assay [13] in a line: qHTS assay to identify small molecule agonists of the endoplasmic reticulum stress response signaling pathway (AID 1159516; active means well fitted activation curve with a large enough effect in the signal ratio in the repeat runs, not every such curve was filed as active; the % refers to the signal ratio). The gist of the method: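 CellSensor ESRE-bla HeLa cells, carrying a beta-lactamase reporter driven by the ER stress response element, were plated overnight and exposed to compounds for 5 hr at 37 C. Reporter activity was read as FRET substrate fluorescence after 2 hr at room temperature.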

Assay [14] can be described thus: qHTS assay to identify small molecule agonists of the endoplasmic reticulum stress response signaling pathway - cell viability counter screen (AID 1159517; calls by dose curve). A digest of the protocol:
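HeLa cells carrying an ESRE-driven beta-lactamase reporter receive compound for 5 hr at 37 C. Cell viability is then gauged with CellTiter-Glo by luminescence, 30 min at room temperature.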

Assay [15] in a line: qHTS assay to identify small molecule antagonists of the retinoid-related orphan receptor gamma (ROR-gamma) signaling pathway - cell viability counter screen (AID 1159520). Further: nearly all actives have a fitted effect of over 50% in size. A digest of the protocol:
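Cytotoxicity was read from cellular ATP (CellTiter-Glo luminescence) after 16 hr at 37 C with 1 uM doxycycline induction. The inducer was added 2 hr after compound transfer to Tet-on ROR gamma CHO cells.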

Assay [16] is described as follows: qHTS assay to identify small molecule agonists of the AP-1 signaling pathway - cell viability counter screen (AID 1159525; calls by dose curve; further: nearly all actives have a fitted effect of over 55% in size). The gist of the method: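 Luminescent ATP readout (Cell Titer Glo, 30 min RT), normalised to DMSO and tetra n-octyl ammonium bromide controls. Cells were ME-180 AP-1-bla in 0.5% dialyzed FBS Opti-MEM, with a 5 h, 37 °C compound exposure.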

Assay [17] can be described thus: qHTS assay to identify small molecule agonists of the AP-1 signaling pathway (AID 1159526; calls by dose curve).
The target in assay [18] is Vitamin D3 receptor (Homo sapiens) (UniProt P11473). Description: qHTS assay to identify small molecule antagonists of the vitamin D receptor (VDR) signaling pathway (AID 743223; active means well fitted inhibition curve with a large enough effect in the signal ratio in the repeat runs, not every such curve was filed as active; the % refers to the signal ratio). A digest of the protocol: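 Beta-lactamase reporter read-out: FRET substrate fluorescence after 2 h at room temperature, following 16 h exposure of VDR-bla cells to test compound plus 3 nM (final) 1alpha,25-dihydroxyvitamin D3 agonist at 37C.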

Records with an inconclusive call do not appear. Unmarked numbers belong to inactive results. Calls of active or inactive are those of the source. Unless noted, the call rests on the fitted dose curve; in most records, active means well fitted curve in the direction sought with a large enough effect in the repeat runs; inconclusive means weak or mixed curves; inactive means no such curve, though single readings can be large; an effect the other way counts as inactive or inconclusive.

Sequence of Peroxisome proliferator-activated receptor delta (Homo sapiens) (Q03181 whole entry, looked up): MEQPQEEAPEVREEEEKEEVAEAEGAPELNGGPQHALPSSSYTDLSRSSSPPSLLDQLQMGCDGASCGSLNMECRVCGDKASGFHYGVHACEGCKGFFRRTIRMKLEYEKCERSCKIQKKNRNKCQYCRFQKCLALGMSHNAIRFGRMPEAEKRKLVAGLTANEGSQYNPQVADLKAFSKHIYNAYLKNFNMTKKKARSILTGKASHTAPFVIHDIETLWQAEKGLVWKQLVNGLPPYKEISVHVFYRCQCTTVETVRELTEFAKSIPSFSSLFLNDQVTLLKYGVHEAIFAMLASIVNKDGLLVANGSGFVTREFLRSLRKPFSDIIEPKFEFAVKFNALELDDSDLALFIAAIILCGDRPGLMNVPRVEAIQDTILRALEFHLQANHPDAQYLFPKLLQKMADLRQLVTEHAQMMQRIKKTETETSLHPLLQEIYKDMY
Sequence of Vitamin D3 receptor (Homo sapiens) (P11473 whole entry, looked up): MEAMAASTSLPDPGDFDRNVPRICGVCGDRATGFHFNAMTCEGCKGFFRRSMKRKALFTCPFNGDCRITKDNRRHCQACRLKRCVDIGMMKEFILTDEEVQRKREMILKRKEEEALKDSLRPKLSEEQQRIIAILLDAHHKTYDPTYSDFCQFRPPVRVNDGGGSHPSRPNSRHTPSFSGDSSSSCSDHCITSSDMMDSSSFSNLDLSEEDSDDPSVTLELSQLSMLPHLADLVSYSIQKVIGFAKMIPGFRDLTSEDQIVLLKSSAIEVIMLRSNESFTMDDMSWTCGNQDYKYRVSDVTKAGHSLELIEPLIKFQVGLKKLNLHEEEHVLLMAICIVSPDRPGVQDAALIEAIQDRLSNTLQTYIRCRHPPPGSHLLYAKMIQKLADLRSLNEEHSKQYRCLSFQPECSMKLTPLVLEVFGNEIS
Sequence of Bile acid receptor (Homo sapiens) (Q96RI1 whole entry, looked up): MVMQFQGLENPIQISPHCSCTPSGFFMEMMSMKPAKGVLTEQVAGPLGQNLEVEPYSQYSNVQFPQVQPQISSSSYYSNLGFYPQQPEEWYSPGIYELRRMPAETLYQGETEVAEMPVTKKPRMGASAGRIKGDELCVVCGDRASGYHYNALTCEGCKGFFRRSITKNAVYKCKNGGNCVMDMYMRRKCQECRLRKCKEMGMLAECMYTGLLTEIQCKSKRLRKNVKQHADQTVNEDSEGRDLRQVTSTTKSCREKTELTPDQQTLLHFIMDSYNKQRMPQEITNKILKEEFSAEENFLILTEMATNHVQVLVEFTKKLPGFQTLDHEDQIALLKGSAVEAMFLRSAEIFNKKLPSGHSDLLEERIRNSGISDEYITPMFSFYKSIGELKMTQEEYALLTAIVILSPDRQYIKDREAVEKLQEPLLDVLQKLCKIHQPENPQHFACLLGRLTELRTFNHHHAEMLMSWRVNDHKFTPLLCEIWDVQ

Consider `O=C(O)c1ccc(CO)o1`, for which the Potency entry in assay [1], in [2], in assay [3], in assay [4], in assay [5] and in assay [6] was “inactive” in each case. In addition, the Potency entry in assay [7], in [9], in assay [10] and in assay [15] was “inactive” each time. Further, the compound was called inactive in assay [8], in [11], in [12], in [13], in assay [14] and in [16]. Besides, in assay [17], the compound was classed as inactive.
Regarding `C=C(C)C(=O)OCCOC(=O)CC(C)=O`, the Potency result in assay [1], in [2], in assay [5], in assay [6], in [7] and in assay [9] was “inactive” throughout. Besides, the Potency entry in assay [15] was “inactive”. The compound was classed as inactive in assay [11], in assay [12], in assay [13], in assay [14], in assay [16] and in assay [17].
For `CCOC(=O)c1ccccc1C`, the Potency result in assay [1], in [3], in [4], in assay [6], in [9] and in assay [15] was “inactive” throughout. The outcome in assay [11], in [12], in assay [13], in assay [14], in assay [16] and in assay [17] was inactive.
For the compound `CCOC(=O)c1ccccc1OC`, the Potency entry in assay [1], in assay [2], in assay [3], in [5], in [7] and in [9] was “inactive” throughout. For the same compound, the Potency result in assay [10] and in assay [15] was “inactive” throughout. Besides, the result in assay [8], in assay [18], in [11], in assay [12], in assay [13] and in assay [14] was inactive. Besides, the compound was classed as inactive in [16] and in [17].
For `Nc1ccc(Cl)cc1[N+](=O)[O-]`, the Potency entry in [1], in assay [2], in [3], in assay [5], in assay [7] and in [9] was “inactive” in each case. The Potency entry in assay [10] and in assay [15] was “inactive” throughout. For the same compound, the outcome in assay [8], in assay [18], in assay [11], in [12], in [13] and in [14] was inactive. Besides, the result in assay [16] and in assay [17] was inactive.
For `C/C=C/C=C/CCCCCCCO`, the Potency result in assay [1], in assay [2], in [5], in assay [6], in [7] and in [9] was “inactive” each time. Further, the Potency entry in assay [10] and in assay [15] was “inactive” each time. Also, the call in assay [11], in assay [12], in [13], in [14], in assay [16] and in [17] was inactive.
Regarding `Nc1nc(Cl)nc2c1ncn2[C@@H]1O[C@H](CO)[C@@H](O)[C@@H]1F`, the Potency entry in assay [1], in assay [2], in assay [3], in [5], in [6] and in [7] was “inactive” each time. Further, the Potency result in [9], in assay [10] and in [15] was “inactive” in each case. For the same compound, the compound was called inactive in assay [11], in assay [12], in assay [13], in [14], in assay [16] and in assay [17].
Turning to `CCC(=O)Oc1ccc(/C(CC)=C(\CC)c2ccc(OC(=O)CC)cc2)cc1`, the Potency in [1] and in assay [9] was 54.9 µM (active) in each case. Also, the Potency result in assay [2], in assay [7], in [10] and in assay [15] was “inactive” each time. Besides, the result in assay [18], in [11], in assay [12], in [13], in assay [14] and in assay [16] was inactive. For the same compound, the compound was called inactive in assay [17].
Regarding `Cn1c(=O)c2c(ncn2CC(=O)O)n(C)c1=O`, the Potency entry in [1], in assay [3], in assay [5], in assay [7], in [9] and in [10] was “inactive” throughout. For the same compound, in assay [15], the Potency result is “inactive”. The outcome in assay [8], in assay [18], in [11], in [12], in assay [13] and in assay [14] was inactive. For the same compound, the outcome in [16] and in [17] was inactive.
